Records with an inconclusive call do not appear. Calls of active or inactive are those of the source. The calls were made as follows: active = hit-call score of the fitted dose curve at least 0.9, where 1 is the maximum; inconclusive = response in the unintended direction; inactive = score below 0.9.
Biological target: Muscarinic acetylcholine receptor M2 (Homo sapiens) (UniProt P08172)
Assay: NVS_GPCR_hM2: NovaScreen (NVS) G Protein-Coupled Receptor Assay for human Muscarinic, M2 Receptor (AID 2283273)
Method: (§1) NVS_GPCR_hM2 is a biochemical, single-readout assay that uses extracted gene-proteins from CHO in a cell-free assay. Measurements were taken 1 hour after chemical dosing in a 96-well plate.NVS_GPCR_hM2 is one of one assay component(s) measured or calculated from the NVS_GPCR_hM2 assay. It is designed to make measurements of radioligand binding, a form of binding reporter, as detected with scintillation counting signals by Filter-based radiodetection technology.Data from the assay component NVS_GPCR_hM2 was analyzed into 1 assay endpoint. This assay endpoint, NVS_GPCR_hM2, was analyzed in the positive analysis fitting direction relative to DMSO as the negative control and baseline of activity. Using a type of binding reporter, loss-of-signal activity can be used to understand changes in the binding as they relate to the gene CHRM2. Furthermore, this assay endpoint can be referred to as a primary readout, because the performed assay has only produced 1 assay endpoint. To generalize the intended target to other relatable targets, this assay endpoint is annotated to the gpcr intended target family, where the subfamily is rhodopsin-like receptor.
Binding assays used specific radioligands (tritiated, iodinated) with non-radioactive competitive displacement ligands in agonist or antagonist protocols (as indicated) and various reference compounds and inhibitors to titrate specific binding to receptors and transporters. Most enzyme assays (CYPs, kinases, phosphatases, proteases, HDACs) used recombinant protein and specific substrates (fluorescence mostly, some colorimetric and radioactive) and inhibitors, followed by a biochemical separation of substrate and product. All assays for the biochemical HTS were initially run in duplicate at a single concentration (10 uM for CYP450 assays and 25 uM for all others). […] Each assay was run with positive and negative controls, and concurrent controls on every plate. The follow-up (secondary) screen tested active chemical-pairs in concentration series, as well as a few additional assays not tested in the primary screen, some selected negative inactives, and several cases re-run in the concentration series for confirmatory purposes.

Chain of Muscarinic acetylcholine receptor M2 (Homo sapiens) (P08172 whole entry, looked up): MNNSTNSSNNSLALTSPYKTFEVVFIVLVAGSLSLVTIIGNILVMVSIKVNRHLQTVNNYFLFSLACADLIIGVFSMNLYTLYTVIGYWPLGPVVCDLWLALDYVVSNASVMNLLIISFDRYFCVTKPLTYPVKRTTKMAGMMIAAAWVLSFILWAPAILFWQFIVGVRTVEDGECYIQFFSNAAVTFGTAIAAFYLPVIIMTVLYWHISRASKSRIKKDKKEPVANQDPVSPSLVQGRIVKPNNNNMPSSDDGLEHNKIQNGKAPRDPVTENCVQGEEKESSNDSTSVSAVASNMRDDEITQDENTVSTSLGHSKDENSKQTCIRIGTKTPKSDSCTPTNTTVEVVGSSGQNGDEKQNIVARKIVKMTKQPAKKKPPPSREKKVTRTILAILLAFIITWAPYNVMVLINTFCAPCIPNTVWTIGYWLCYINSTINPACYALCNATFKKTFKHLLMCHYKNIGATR

SMILES	outcome	AC50
CCCCCCCCCC	inactive	
Cc1ncc([C@@H](CCCCCCc2ccc3c(n2)NCCC3)CC(=O)O)cn1		19.2 µM (active)
CCn1nc(C)c2c1C(=O)NCC(c1ccc(O)cc1)=N2	inactive	
Cc1nccn1-c1ccc(Sc2cccc(C3(C(N)=O)CCOCC3)c2)cc1		6.6 µM (active)
c1ccc(C(O[C@@H]2CCCN(CCc3ccc4c(c3)OCO4)C2)c2ccccc2)cc1		0.0461 µM (active)
COc1cc(C(C)C)c2c(c1)S(=O)(=O)N(COc1cc(=O)n3cccc(OCCN4CCCCC4)c3n1)C2=O		0.681 µM (active)

Biological target: human Muscarinic, M4 Receptor, CHRM4 (gene 1132) (UniProt P08173)
Assay: NVS_GPCR_hM4: NovaScreen (NVS) G Protein-Coupled Receptor Assay for human Muscarinic, M4 Receptor (AID 2283274)
Method in brief: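 Cell-free radioligand displacement using CHO-derived human M4 receptor protein, 1 h after dosing; bound radioactivity by filtration and scintillation counting. Primary screen single 25 uM duplicate, actives followed in concentration series.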

Chain of human Muscarinic, M4 Receptor, CHRM4 (gene 1132) (P08173 whole entry, looked up): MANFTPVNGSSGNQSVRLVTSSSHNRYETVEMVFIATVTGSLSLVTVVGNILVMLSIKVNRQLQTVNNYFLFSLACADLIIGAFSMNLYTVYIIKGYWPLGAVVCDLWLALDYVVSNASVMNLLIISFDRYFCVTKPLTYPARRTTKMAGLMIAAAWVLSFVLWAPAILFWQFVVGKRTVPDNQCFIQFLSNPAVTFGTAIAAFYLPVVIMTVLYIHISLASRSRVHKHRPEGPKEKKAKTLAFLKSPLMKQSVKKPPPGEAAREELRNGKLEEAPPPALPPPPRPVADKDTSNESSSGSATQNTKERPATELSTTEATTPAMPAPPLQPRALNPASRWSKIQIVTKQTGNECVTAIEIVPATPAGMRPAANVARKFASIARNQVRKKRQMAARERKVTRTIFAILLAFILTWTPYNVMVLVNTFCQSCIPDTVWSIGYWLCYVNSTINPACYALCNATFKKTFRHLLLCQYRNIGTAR

SMILES	outcome	AC50
C=CCc1cc(S(=O)(=O)c2ccc(O)c(CC=C)c2)ccc1O	inactive	
CCCCCCCCCC	inactive	
CCn1nc(C)c2c1C(=O)NCC(c1ccc(O)cc1)=N2	inactive	
Cc1nccn1-c1ccc(Sc2cccc(C3(C(N)=O)CCOCC3)c2)cc1		6.73 µM (active)
c1ccc(C(O[C@@H]2CCCN(CCc3ccc4c(c3)OCO4)C2)c2ccccc2)cc1		0.0501 µM (active)
COc1cc(C(C)C)c2c(c1)S(=O)(=O)N(COc1cc(=O)n3cccc(OCCN4CCCCC4)c3n1)C2=O		3.98 µM (active)
O=S(=O)(O)c1ccc(N=Nc2c(O)ccc3cc(S(=O)(=O)O)ccc23)cc1	inactive	

Biological target: Muscarinic acetylcholine receptor M5 (Homo sapiens) (UniProt P08912)
Assay: NVS_GPCR_hM5: NovaScreen (NVS) G Protein-Coupled Receptor Assay for human Muscarinic, M5 Receptor (AID 2283275)
Method: as §1, with “NVS_GPCR_hM5” for “NVS_GPCR_hM2”, “plate.NVS_GPCR_hM5” for “plate.NVS_GPCR_hM2”, “NVS_GPCR_hM5,” for “NVS_GPCR_hM2,”, “CHRM5.” for “CHRM2.”
Binding assays used specific radioligands (tritiated, iodinated) with non-radioactive competitive displacement ligands in agonist or antagonist protocols (as indicated) and various reference compounds and inhibitors to titrate specific binding to receptors and transporters. Most enzyme assays (CYPs, kinases, phosphatases, proteases, HDACs) used recombinant protein and specific substrates (fluorescence mostly, some colorimetric and radioactive) and inhibitors, followed by a biochemical separation of substrate and product. All assays for the biochemical HTS were initially run in duplicate at a single concentration (10 uM for CYP450 assays and 25 uM for all others). Assay-chemical combinations meeting a pre-defined threshold (e.g., 30% inhibition and other criteria defined below) were then run in singleton concentration-response format with maximum concentration of 20 uM for CYPs and 50 uM for all others. Each assay was run with positive and negative controls, and concurrent controls on every plate. The follow-up (secondary) screen tested active chemical-pairs in concentration series, as well as a few additional assays not tested in the primary screen, some selected negative inactives, and several cases re-run in the concentration series for confirmatory purposes.

Chain of Muscarinic acetylcholine receptor M5 (Homo sapiens) (P08912 whole entry, looked up): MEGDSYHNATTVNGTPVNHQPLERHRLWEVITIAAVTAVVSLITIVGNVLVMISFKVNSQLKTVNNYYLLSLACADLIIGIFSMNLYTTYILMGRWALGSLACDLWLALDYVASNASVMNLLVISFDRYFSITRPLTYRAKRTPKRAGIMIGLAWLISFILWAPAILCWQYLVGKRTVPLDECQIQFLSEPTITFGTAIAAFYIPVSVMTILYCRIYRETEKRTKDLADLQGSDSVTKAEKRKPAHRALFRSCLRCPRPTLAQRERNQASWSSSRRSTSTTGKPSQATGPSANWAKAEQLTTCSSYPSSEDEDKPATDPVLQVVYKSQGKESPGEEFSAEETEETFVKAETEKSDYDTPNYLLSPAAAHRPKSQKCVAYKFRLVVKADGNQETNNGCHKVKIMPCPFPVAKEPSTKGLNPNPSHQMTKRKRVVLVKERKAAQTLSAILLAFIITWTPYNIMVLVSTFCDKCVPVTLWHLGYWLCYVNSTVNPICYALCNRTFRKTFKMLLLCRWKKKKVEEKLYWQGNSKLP

SMILES	AC50	outcome
C=CCc1cc(S(=O)(=O)c2ccc(O)c(CC=C)c2)ccc1O	25 µM (active)	
CCn1nc(C)c2c1C(=O)NCC(c1ccc(O)cc1)=N2		inactive
Cc1nccn1-c1ccc(Sc2cccc(C3(C(N)=O)CCOCC3)c2)cc1		inactive
c1ccc(C(O[C@@H]2CCCN(CCc3ccc4c(c3)OCO4)C2)c2ccccc2)cc1	0.00937 µM (active)	
CCCCCCCCCCCCCCCCOS(=O)(=O)O	8.94 µM (active)	
COc1cc(C(C)C)c2c(c1)S(=O)(=O)N(COc1cc(=O)n3cccc(OCCN4CCCCC4)c3n1)C2=O	3.71 µM (active)	

Source: PubChem BioAssay (EPA / NIEHS)
